The entries come from a sample that favours hits as a whole.
ALR H2O2 inh: inhibitors of human sulfhydryl oxidase ALR. P55789. inhibition, % (concentration not given with the values). purified ALR, DTT oxidation, H2O2 HRP-luminol luminescence. actives 3.8% (n = 290,000);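 active means mean replicate inhibition above about 79%, with every replicate also reaching it, limit read from the data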
PDI turbidity: blocks human protein disulfide isomerase activity | P07237 | PDI insulin aggregation turbidity, A650, 90 min | inhibition, % at 10 µM | actives 0.052% (n = 350,000);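 active means mean inhibition across replicates of 30% or more, whatever share of single replicates reach that level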
ERp5 block: blocks human ERp5 reductase activity on insulin; Q15084; ERp5 insulin aggregation, absorbance 650 nm, 90 min; inhibition, % at 9.99 µM; actives 0.05% (n = 350,000); AID 651711;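 active means mean replicate inhibition above about 25%, with every replicate also reaching it, limit read from the data, passing the limit was not always enough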
ARNT-TACC3 inh: disruptors of human ARNT/TACC3 interaction; AlphaScreen His-ARNT PAS-B/GST-TACC3 binding, luminescence; TACC3 fragment carries E629A point mutation; inhibition, % at 9.99 µM; actives 0.66% (n = 390,000); AID 623870;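 active means mean inhibition of replicates at least 50% and at least half of replicates each reaching 50%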
NRP1-CendR mod: alters CendR peptide binding to human NRP-1 | inhibition, % at 25 µM | O14786 | actives 0.85% (n = 360,000) | FAM-RPARPAR peptide binding to NRP-1, fluorescence polarization;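 active means inhibition or corrected inhibition above about 18%, plus a signal ratio from 0.5 to 1.5, limit read from the data, passing the limit was not always enough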
Target sequence (O14786 whole entry, looked up): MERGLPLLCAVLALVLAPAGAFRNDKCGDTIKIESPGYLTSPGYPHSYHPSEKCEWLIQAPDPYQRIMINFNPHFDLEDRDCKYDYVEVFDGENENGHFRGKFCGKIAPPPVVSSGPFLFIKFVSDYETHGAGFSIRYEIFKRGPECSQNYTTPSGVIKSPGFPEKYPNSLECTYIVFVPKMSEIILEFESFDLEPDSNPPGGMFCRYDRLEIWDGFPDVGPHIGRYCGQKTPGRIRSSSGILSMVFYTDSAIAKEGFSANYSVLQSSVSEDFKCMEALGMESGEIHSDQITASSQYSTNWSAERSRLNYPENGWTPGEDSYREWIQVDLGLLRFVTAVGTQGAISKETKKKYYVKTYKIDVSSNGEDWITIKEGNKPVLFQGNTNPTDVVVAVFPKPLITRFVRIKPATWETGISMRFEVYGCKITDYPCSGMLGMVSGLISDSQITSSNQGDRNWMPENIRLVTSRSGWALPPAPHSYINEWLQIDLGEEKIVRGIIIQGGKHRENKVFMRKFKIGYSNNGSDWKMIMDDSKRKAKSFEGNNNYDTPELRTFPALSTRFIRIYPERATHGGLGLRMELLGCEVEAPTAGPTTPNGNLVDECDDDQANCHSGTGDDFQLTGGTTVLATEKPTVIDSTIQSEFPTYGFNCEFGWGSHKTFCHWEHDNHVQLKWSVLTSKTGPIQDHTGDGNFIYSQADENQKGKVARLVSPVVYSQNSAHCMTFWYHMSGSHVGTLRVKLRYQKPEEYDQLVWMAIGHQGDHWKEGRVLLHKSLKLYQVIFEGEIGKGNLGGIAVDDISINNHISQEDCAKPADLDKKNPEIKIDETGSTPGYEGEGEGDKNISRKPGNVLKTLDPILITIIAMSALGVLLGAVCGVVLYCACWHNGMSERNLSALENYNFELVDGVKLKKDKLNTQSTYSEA
PglD inh: PglD (C. jejuni) enzyme inhibition | purified PglD enzyme, DTNB colorimetric CoA detection | inhibition, % at 12.5 µM | actives 0.098% (n = 360,000) | AID 602405; in the data active means inhibition above about 16%, passing the limit was not always enough
Of the large screens only hits and unclear results are named; the others gave an inactive call.

COc1cccc(C2C3=C(CC(C)(C)CC3=O)Nc3cc4c(cc32)OCO4)c1 (stereo unspecified)	none (no result: PDI turbidity, ARNT-TACC3 inh)
CCCc1nc(SCC(=O)c2ccc3c(c2)NC(=O)CO3)[nH]c(=O)c1CC	none (no result: ALR H2O2 inh)
CCn1cc(/C=N\NC(=O)c2ccc(F)cc2)cn1	ALR H2O2 inh 98 (no result: ERp5 block, PglD inh)
CCCNC(=O)[C@H]1[C@H](CO)[C@H]2Cn3c(ccc(-c4ccncc4)c3=O)[C@@H]1N2Cc1ccccc1F	none (no result: ALR H2O2 inh, PDI turbidity, NRP1-CendR mod)
Cc1noc(NS(=O)(=O)c2ccc(NC(=O)COc3ccccc3)cc2)c1C	none (no result: ERp5 block)
Nc1nc2c(ncn2-c2ccccc2)c(=O)[nH]1	ARNT-TACC3 inh 46 (no result: ALR H2O2 inh)
CN(C)c1cccc2c(/C=N/O)ccc(N(C)C)c12	ALR H2O2 inh 89.4 (no result: PglD inh)
COc1ccc(C(=O)c2ccc(OC)cc2OC)cc1	none
CC(OC(=O)c1ccc(NC(=O)CC#N)cc1)C(=O)NCCC1=CCCCC1 (stereo unspecified)	ALR H2O2 inh 98.4
CCC(C)Nc1nc(N)c([N+](=O)[O-])c(Nc2cc(OC)ccc2OC)n1 (stereo unspecified)	NRP1-CendR mod 52
Cc1c(Cl)cccc1NC(=O)c1ncn[nH]1	ARNT-TACC3 inh 73
O=C(Nc1ccc(O)cc1)c1ccc(NC(=O)C2CCCO2)cc1 (stereo unspecified)	ALR H2O2 inh 99 (no result: ARNT-TACC3 inh)
C[C@@H]1CCCCO[C@H](CN(C)C(=O)Nc2ccc(F)cc2)[C@@H](C)CN([C@@H](C)CO)C(=O)c2cc(NS(=O)(=O)c3ccc(F)cc3)ccc2O1	none (no result: ALR H2O2 inh, PDI turbidity, ERp5 block, NRP1-CendR mod)
CO[C@H]1CN(C)C(=O)c2ccc(NC(=O)c3cnccn3)cc2OC[C@@H](C)N(C)C[C@H]1C	none (no result: ALR H2O2 inh, PDI turbidity, ERp5 block, NRP1-CendR mod)
CCn1c(CSCc2ccc(F)cc2)nnc1SCC(=O)N1CCN(c2ccccc2)CC1	ALR H2O2 inh 97 (no result: ERp5 block)
O=C(CNC(=O)c1cccs1)NCC(=O)OCC(=O)c1ccc([N+](=O)[O-])cc1	ALR H2O2 inh 95.9 (no result: PglD inh)
CCCNC(=O)CS(=O)(=O)Cc1nc(-c2cccc(OC)c2)oc1C	ALR H2O2 inh 97.8 (no result: PDI turbidity)
C[C@H](CO)N1C[C@H](C)[C@@H](CN(C)C(=O)Nc2ccc(F)cc2)Oc2c(NC(=O)C3CCCCC3)cccc2C1=O	none (no result: ALR H2O2 inh, PDI turbidity, NRP1-CendR mod)
c1ccc2c(NC3CCCC3)nnc(NC3CCCC3)c2c1	ALR H2O2 inh 98 (no result: ERp5 block)
COc1cc(O)c(C(CCN2CCCC(C)C2)c2ccc3c(c2)OCO3)c(OC)c1 (stereo unspecified)	none
Cc1cccn2c(=O)c(C(=O)NC3CCCCC3C)c(O)nc12 (stereo unspecified)	NRP1-CendR mod 43.5
COc1ccc(C2/C=C\CN(C(=O)C3CCCC3)CC(=O)N2Cc2ccc(F)cc2)cc1 (stereo unspecified)	none (no result: ALR H2O2 inh)
CN(C)c1ccc(/C=C2\SC(N3CCCCC3)=NC2=O)cc1	ALR H2O2 inh 99
CC(C)c1ccc(NC2CCCN(C(=O)c3cc(C(C)C)nc(N)n3)C2)cc1 (stereo unspecified)	ALR H2O2 inh 96.8
COc1ccc(CNC(=O)C2CC(=O)N(C3CCCCC3)C2)cc1 (stereo unspecified)	none
C[C@H](CO)N1C[C@H](C)[C@@H](CN(C)S(=O)(=O)c2ccccc2)Oc2ccc(NC(=O)Cc3ccccc3)cc2C1=O	NRP1-CendR mod 24
O=C(Nc1ccnn1C1CCN(C(=O)c2c(F)cccc2F)CC1)C1CC1	NRP1-CendR mod 25 (no result: ARNT-TACC3 inh)
COc1ccc2c3c(n(C)c2c1)[C@@H](CO)NCC31CN(C(=O)Nc2ccccc2F)C1	none (no result: ALR H2O2 inh, PDI turbidity, ARNT-TACC3 inh, NRP1-CendR mod, PglD inh)
CCn1c(CCCCc2n[nH]c(=S)n2CC)n[nH]c1=S	none (no result: PglD inh)
COc1ccc(NC(=O)NNC(=O)CCc2ccc(O)c(O)c2)cc1OC	ALR H2O2 inh 99
O=C(O)CCSc1nc2ccccc2s1	ALR H2O2 inh 99 (no result: ERp5 block)
CC(C)NC(=O)N(C)C[C@H]1Oc2c(NC(=O)Nc3ccc(F)cc3)cccc2C(=O)N([C@H](C)CO)C[C@H]1C	none (no result: ALR H2O2 inh, PDI turbidity, NRP1-CendR mod)
O=C(NNS(=O)(=O)c1ccc(C(=O)NC2CCCC2)cc1)c1ccncc1	ALR H2O2 inh 98.5
COc1ccc(C(CC(=O)NCc2ccccc2)Sc2n[nH]c(-c3ccccc3)n2)cc1 (stereo unspecified)	none
O=C(O)c1cc2ccccc2cc1Nc1ccccc1	ALR H2O2 inh 99
Cc1cc(NC(=O)c2ccc(NC(=O)C3CCCO3)cc2)ccc1Br (stereo unspecified)	none
